The nature of experiment [1]: antimalarial activity against Dd2 strain (AID 2302;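 active means growth inhibition above 50% at the single 2 µM test dose, taken to imply half-maximal potency below 2 µM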;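 further: 0% = DMSO untreated growth and 100% = chloroquine plus artemisinin killed control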). To be noted: P. falciparum Dd2 in RBCs, LDH growth readout, 72 h; at 2 µM; stronger effect = higher value.
Experiment [2] can be described thus: HepG2 cytotoxicity, primary screen, cytotoxicity control for P. falciparum antimalarial project, cell-based, ATP luminescence (AID 2303;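 active means inhibition above 50%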;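 further: 0% = DMSO wells and 100% = digitonin-killed cells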). The conditions noted are these: HepG2 viability, 24-48 h, at 10 µM, stronger effect = higher value.
Experiment [3] addresses L-lactate dehydrogenase (Plasmodium falciparum (isolate CDC / Honduras)) (UniProt Q27743). Nature of the experiment: PfLDH activity inhibition – cell lysate, 3D7 strain, counter-screen for P. falciparum growth inhibition project (AID 2304).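 Further: 0% = vehicle and 100% = reference inhibitor.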 To be noted: P. falciparum 3D7 crude extract, LDH APAD/NBT absorbance; at 2 µM; stronger effect = higher value. For orientation: Counterscreens check selectivity or assay interference.

Experiment [4] can be described thus: inhibition of 3D7 malaria parasite growth – strain 3D7 (AID 2306).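 Further: 0% = DMSO wells and 100% = chloroquine plus artemisinin control wells.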 To be noted: P. falciparum 3D7 erythrocytic growth, LDH absorbance, 72 h; at 2 µM; stronger effect = higher value.
Experiment [5] addresses Calcium-dependent protein kinase 1 (Plasmodium falciparum (isolate 3D7)) (UniProt P62344). Description: PfCDPK1 kinase inhibitors, biochemical, TCAMS library (AID 1159585; cut-off not given, nearly all actives have IC50 up to about 0.98 µM;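 further: inhibitors leave more ATP so luminescence rises with inhibition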). The conditions noted are these: recombinant PfCDPK1, Kinase-Glo ATP depletion luminescence.
The target of experiment [6] is Plasmodium falciparum protein kinase 6 (PK6, PF3D7_1337100) (UniProt Q8IDW1). Nature of the experiment: PfPK6 kinase inhibitors, biochemical, TCAMS library (AID 1159586). To be noted: recombinant PfPK6, Kinase-Glo ATP depletion luminescence. (Kinase-Glo measures the ATP left after a reaction by luminescence.)
The target of experiment [7] is Protein kinase 7 (PK7), Plasmodium falciparum 3D7 (PF3D7_0213400) (UniProt Q7YTF7). Description: inhibition of Plasmodium PK7 catalytic activity – biochemical, TCAMS antimalarial set, Kinase-Glo luminescence (AID 1159587). To be noted: recombinant PfPK7, Kinase-Glo ATP depletion luminescence.
Experiment [8] addresses Calcium-dependent protein kinase 4 (Plasmodium falciparum (isolate 3D7)) (UniProt Q8IBS5). Description: PfCDPK4 kinase inhibitors, biochemical, TCAMS library (AID 1159588; cut-off not given, nearly all actives have IC50 up to about 0.91 µM). To be noted: recombinant PfCDPK4, Kinase-Glo ATP depletion luminescence.

Several values for one entry are separate records, joined by “and”; a condition that tells them apart may be missing. Identical values can stand only once. For part of these data: Entries with a potency or affinity are not part of this list. A structure can be active in one record and inactive in another. Activity calls are given as the source filed them. Unless noted, how the calls were made is not given here.

One may read the inhibition as the relative decrease from the control value, in per cent.

Sequence of Plasmodium falciparum protein kinase 6 (PK6, PF3D7_1337100) (Q8IDW1 1-305): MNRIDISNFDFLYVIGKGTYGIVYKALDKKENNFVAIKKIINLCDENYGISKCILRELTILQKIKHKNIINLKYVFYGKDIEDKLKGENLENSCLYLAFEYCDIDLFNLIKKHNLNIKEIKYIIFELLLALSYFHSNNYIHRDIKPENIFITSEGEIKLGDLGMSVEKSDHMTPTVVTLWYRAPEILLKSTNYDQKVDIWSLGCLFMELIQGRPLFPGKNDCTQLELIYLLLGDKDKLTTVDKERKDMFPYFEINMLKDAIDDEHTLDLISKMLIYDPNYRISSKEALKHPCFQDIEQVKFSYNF
Sequence of Protein kinase 7 (PK7), Plasmodium falciparum 3D7 (PF3D7_0213400) (Q7YTF7 1-343): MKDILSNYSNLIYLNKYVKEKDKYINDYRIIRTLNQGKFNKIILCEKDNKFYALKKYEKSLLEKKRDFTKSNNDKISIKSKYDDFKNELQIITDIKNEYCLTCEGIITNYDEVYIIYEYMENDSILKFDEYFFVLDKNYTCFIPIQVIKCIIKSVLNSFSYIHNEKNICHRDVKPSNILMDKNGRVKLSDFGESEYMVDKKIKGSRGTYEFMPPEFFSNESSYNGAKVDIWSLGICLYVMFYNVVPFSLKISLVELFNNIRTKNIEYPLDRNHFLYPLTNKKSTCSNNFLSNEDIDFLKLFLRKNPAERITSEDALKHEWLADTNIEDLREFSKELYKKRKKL
Sequence of L-lactate dehydrogenase (Plasmodium falciparum (isolate CDC / Honduras)) (Q27743 whole entry, looked up): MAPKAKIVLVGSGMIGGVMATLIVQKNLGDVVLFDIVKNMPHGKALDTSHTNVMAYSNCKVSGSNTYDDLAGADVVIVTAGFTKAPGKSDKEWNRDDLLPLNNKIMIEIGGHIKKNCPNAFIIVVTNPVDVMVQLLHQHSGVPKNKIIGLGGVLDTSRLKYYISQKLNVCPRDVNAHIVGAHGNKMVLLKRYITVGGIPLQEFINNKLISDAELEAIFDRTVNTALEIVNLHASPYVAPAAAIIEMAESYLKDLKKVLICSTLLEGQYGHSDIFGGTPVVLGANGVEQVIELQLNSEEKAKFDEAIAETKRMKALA
Sequence of Calcium-dependent protein kinase 4 (Plasmodium falciparum (isolate 3D7)) (Q8IBS5 whole entry, looked up): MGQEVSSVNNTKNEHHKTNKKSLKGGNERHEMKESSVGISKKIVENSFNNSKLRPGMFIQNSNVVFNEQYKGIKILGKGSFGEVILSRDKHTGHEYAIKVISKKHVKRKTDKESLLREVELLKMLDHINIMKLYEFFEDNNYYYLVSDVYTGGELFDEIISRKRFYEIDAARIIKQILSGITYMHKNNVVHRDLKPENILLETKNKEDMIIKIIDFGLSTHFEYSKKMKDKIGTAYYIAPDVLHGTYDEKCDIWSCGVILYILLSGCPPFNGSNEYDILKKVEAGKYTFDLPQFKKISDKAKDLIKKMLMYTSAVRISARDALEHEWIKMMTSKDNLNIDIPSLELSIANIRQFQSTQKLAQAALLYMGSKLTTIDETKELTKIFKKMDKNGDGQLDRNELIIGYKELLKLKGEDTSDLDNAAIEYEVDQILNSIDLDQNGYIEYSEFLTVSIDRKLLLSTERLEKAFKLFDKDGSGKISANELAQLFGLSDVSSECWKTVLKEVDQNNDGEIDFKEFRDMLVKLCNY
Sequence of Calcium-dependent protein kinase 1 (Plasmodium falciparum (isolate 3D7)) (P62344 whole entry, looked up): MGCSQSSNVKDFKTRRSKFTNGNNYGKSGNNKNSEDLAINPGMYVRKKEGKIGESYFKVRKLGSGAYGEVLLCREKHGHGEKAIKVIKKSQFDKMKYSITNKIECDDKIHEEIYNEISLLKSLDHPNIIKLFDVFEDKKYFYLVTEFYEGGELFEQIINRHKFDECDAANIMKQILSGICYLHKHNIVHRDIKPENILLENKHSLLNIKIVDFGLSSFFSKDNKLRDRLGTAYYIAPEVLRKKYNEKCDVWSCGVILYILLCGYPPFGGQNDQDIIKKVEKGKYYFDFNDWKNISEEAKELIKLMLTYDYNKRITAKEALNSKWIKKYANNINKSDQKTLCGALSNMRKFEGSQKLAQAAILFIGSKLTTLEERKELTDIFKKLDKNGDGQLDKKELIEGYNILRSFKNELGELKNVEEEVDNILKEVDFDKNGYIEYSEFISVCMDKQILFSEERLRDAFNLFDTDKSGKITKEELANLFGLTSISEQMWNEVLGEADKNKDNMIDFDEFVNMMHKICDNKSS

Consider `Cc1ccc2nc(C)cc(NC(=O)Nc3ccc(N(C)C)cc3)c2c1`, for which the growth inhibition in experiment [1] is 41% (inactive); in experiment [4], 100% (active). Moreover, the inhibition in experiment [2] was 12% (inactive); in experiment [3], -3% (inactive). For the same compound, the result in experiment [5], in experiment [6], in experiment [7] and in experiment [8] was inactive.

With `Fc1ccc2ncc(Cl)c(CCN3CCC(NCc4cc5c(cn4)OCCO5)CC3)c2c1`, the values for the growth inhibition in experiment [1] and in experiment [4] were 20% (inactive) and 93% (active), respectively. The inhibition is 24% (inactive) in experiment [2] and -4% (inactive) in experiment [3]. Besides, the outcome in experiment [5], in experiment [6], in experiment [7] and in experiment [8] was inactive.

On to `Cc1noc(C)c1-c1cccc(CNCc2cccc(-c3csc(-c4nc5ccccc5[nH]4)c3)c2)c1`, for which the growth inhibition was 74% (active) in experiment [1] and 100% (active) in experiment [4]. The inhibition is 32% (inactive) in experiment [2] and -7% (inactive) in experiment [3]. Also, the outcome in experiment [5], in experiment [6], in experiment [7] and in experiment [8] was inactive.

For `COc1cc(C(F)(F)F)c2cc(CNCCCNc3nc4ccccc4[nH]3)[nH]c2c1`, the values for the growth inhibition in experiment [1] and in experiment [4] were 0% (inactive) and 101% (active), respectively. In addition, the inhibition was 60% (active) in experiment [2] and -6% (inactive) in experiment [3]. Besides, the outcome in experiment [5], in experiment [6], in experiment [7] and in experiment [8] was inactive.

For the compound `CC(C)(C)NC(=O)COC(=O)c1c2c(nc3ccccc13)C(=Cc1ccc3c(c1)OCO3)CCC2`, the growth inhibition was 82% (active) in experiment [1] and 90% (active) in experiment [4]. In addition, the inhibition is 7% (inactive) in experiment [2] and -4% (inactive) in experiment [3]. Moreover, the result in experiment [5], in experiment [6], in experiment [7] and in experiment [8] was inactive.

With `O=C(NC1CC1)c1cnc(N2CCCC(c3ccccc3)C2)c(Cl)c1` (centres undefined), the values for the growth inhibition in experiment [1] and in experiment [4] were 94% (active) and 95% (active), respectively. Besides, the inhibition was 6% (inactive) in experiment [2] and -3% (inactive) in experiment [3]. Besides, the outcome in experiment [5], in experiment [6], in experiment [7] and in experiment [8] was inactive.

For the compound `CC(=O)Nc1ccc(OCCN(Cc2ccccc2C(F)(F)F)c2ccc(C#N)c(C(F)(F)F)c2)cc1`, the growth inhibition in experiment [1] is 81% (active); in experiment [4] it was 101% (active). The inhibition is 8% (inactive) in experiment [2] and 0% (inactive) in experiment [3]. The outcome in experiment [5], in experiment [6], in experiment [7] and in experiment [8] was inactive.

Regarding `O=C(Nc1ccc(Cn2ncc(N3CCCNCC3)c(Cl)c2=O)cc1)Nc1ccc(-c2ccccc2)cc1`, the growth inhibition in experiment [1] is 41% (inactive) and 51% (active); in experiment [4], 93% (active). The inhibition is 12% (inactive) and 10% (inactive) in experiment [2]; -2% (inactive) and 8% (inactive) in experiment [3]. Further, the outcome in experiment [5], in experiment [6], in experiment [7] and in experiment [8] was inactive.

Regarding `Cc1nc(-c2ccc(-c3ccc(NC(=O)c4coc5ccc(N6C[C@@H](C)N[C@@H](C)C6)cc45)cc3)c(C)c2)no1`, the growth inhibition in experiment [1] is 88% (active); in experiment [4], 101% (active). The inhibition in experiment [2] and in experiment [3] was 1% (inactive) each time. Besides, the result in experiment [5], in experiment [6], in experiment [7] and in experiment [8] was inactive.

Take `CCCCSc1c(CNCCCCCCNCc2ccc3ccccc3c2SCCCC)ccc2ccccc12`: the figures for the growth inhibition in experiment [1] and in experiment [4] were 62% (active) and 93% (active), respectively. The values for the inhibition in experiment [2] and in experiment [3] were 99% (active) and -9% (inactive), respectively. Moreover, the outcome in experiment [5], in experiment [6], in experiment [7] and in experiment [8] was inactive.

`CC(=O)Nc1ccc(CN2Cc3ccc(NC(=O)Nc4ccc(Oc5ccccc5)cc4)cc3C2)s1`: the growth inhibition in experiment [1] is 25% (inactive); in experiment [4], 91% (active). The figures for the inhibition in experiment [2] and in experiment [3] were 9% (inactive) and 6% (inactive), respectively. Also, the result in experiment [5], in experiment [6], in experiment [7] and in experiment [8] was inactive.

Turning to `Cc1cc(O)c(-c2cc(C(=O)Nc3cccnc3)[nH]n2)cc1C`, the growth inhibition in experiment [1] and in experiment [4] was 97% (active) in each case. For the same compound, the inhibition in experiment [2] is 12% (inactive); in experiment [3] it was -7% (inactive). In addition, the result in experiment [5], in experiment [6], in experiment [7] and in experiment [8] was inactive.

`O=C(NC1CC1)c1ccc(Cn2c(SCc3cccc(Cl)c3)nc3ccccc3c2=O)cc1`: the growth inhibition was 70% (active) in experiment [1] and 90% (active) in experiment [4]. Besides, the inhibition was 2% (inactive) in experiment [2] and 1% (inactive) in experiment [3]. Also, the outcome in experiment [5], in experiment [6], in experiment [7] and in experiment [8] was inactive.

For `CN1CCC(C(=O)Nc2cccc(-c3ccc(-c4nc5ccc(C(F)(F)F)cc5[nH]4)s3)c2)CC1`, the growth inhibition is 95% (active) in experiment [1] and 101% (active) in experiment [4]. For the same compound, the inhibition is 29% (inactive) in experiment [2] and 0% (inactive) in experiment [3]. Further, the outcome in experiment [5], in experiment [6], in experiment [7] and in experiment [8] was inactive.

On to `O=C(/C=C/c1ccc(Cl)c(Cl)c1)NCCCCCN1CC[C@H](NC(=O)c2ccc3c(c2)OCO3)C1`, for which the growth inhibition in experiment [1] is 3% (inactive); in experiment [4], 94% (active). The inhibition in experiment [2] was 32% (inactive); in experiment [3] it was 0% (inactive). The result in experiment [5], in experiment [6], in experiment [7] and in experiment [8] was inactive.

Take `CCCC(C)Nc1nc(C)cc(N[C@@H](CC(C)C)C(=O)NCc2ccc(C)cc2)n1` (some centres undefined): the growth inhibition in experiment [1] is 51% (active); in experiment [4] it was 98% (active). For the same compound, the inhibition was 16% (inactive) in experiment [2] and -1% (inactive) in experiment [3]. Also, the outcome in experiment [5], in experiment [6], in experiment [7] and in experiment [8] was inactive.

With `COc1ccc(CN(C)CCCSc2ccc(NC(=O)c3cccc4c(=O)cc(-c5ccccc5)[nH]c34)cc2)cc1OC`, the growth inhibition in experiment [1] was 94% (active); in experiment [4] it was 93% (active). For the same compound, the inhibition in experiment [2] was 15% (inactive); in experiment [3], -6% (inactive). Also, the result in experiment [5], in experiment [6], in experiment [7] and in experiment [8] was inactive.

On to `COc1ccc2ncc(F)c(CCN3CCC(CNC(=O)C(=O)c4c[nH]c5ccccc45)CC3)c2n1`, for which the growth inhibition is 99% (active) in experiment [1] and 103% (active) in experiment [4]. Moreover, the values for the inhibition in experiment [2] and in experiment [3] were 48% (inactive) and -6% (inactive), respectively. For the same compound, the outcome in experiment [5], in experiment [6], in experiment [7] and in experiment [8] was inactive.

Source of the values: PubChem BioAssay.
